From ChEMBL document CHEMBL3988442, “University of Dundee, Small-Polar-MMV Screening Library” (2021)

Biological target: Sialic acid-binding Ig-like lectin 9 (Homo sapiens) (UniProt Q9Y336)
Test: Hs-Siglec9 ALPHAscreen SOP 20170721
Design: scale not given: direction of the effect not stated beside the values
Details: 10 µM

Sialic acid-binding Ig-like lectin 9 (Homo sapiens), sequence (Q9Y336 whole entry): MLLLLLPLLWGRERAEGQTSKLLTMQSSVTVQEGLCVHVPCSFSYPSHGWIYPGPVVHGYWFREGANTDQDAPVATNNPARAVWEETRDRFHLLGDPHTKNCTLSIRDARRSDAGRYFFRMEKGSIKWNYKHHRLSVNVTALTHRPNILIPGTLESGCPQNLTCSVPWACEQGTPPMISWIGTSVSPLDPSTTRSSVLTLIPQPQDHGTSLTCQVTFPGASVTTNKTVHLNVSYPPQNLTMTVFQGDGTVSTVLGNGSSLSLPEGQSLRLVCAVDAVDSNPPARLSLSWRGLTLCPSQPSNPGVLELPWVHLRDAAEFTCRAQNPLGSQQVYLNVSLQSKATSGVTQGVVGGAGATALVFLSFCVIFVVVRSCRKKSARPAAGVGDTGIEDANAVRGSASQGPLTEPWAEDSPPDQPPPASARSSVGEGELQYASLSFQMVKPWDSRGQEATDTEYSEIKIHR

Row | Structure (SMILES) | Percent Effect [%]
1 | COc1ccccc1CN1CCC2(CC1)CC(Oc1ccccn1)CO2 (stereo not given) | -9.97
2 | CC(C)Nc1nc(N2CCOCC2)nc2c1CN(CC(=O)N(C)C)CC2 | -0.0149
3 | c1ccc(CCN2CCN(c3ccc4nncn4n3)CC2)nc1 | 7.22
4 | COc1cccc(CCNC(=O)CN2CCN(C)CC2C)c1 (stereo not given) | -5.98
5 | CC(=O)N1CCC(Oc2ccc(C#N)cn2)CC1 | 12.9
6 | COc1cccc(CCC(=O)N2CCCCC2Cn2cccn2)c1 (stereo not given) | 2.3
7 | Cc1scc(C(=O)N2CCC3(CC(=O)NC3=O)C2)c1-c1ccccc1 (stereo not given) | 1.45
8 | CCc1csc(C2CCCN(C(=O)c3ccc(OC)nn3)C2)n1 (stereo not given) | 12.8
9 | CN(C)S(=O)(=O)c1ccc(CN2CCCC2c2ccccc2)o1 (stereo not given) | -3.79
10 | Clc1cc(CN2CCCC2Cn2cncn2)c2ncccc2c1 (stereo not given) | -0.586
11 | C=C(C)CN(Cc1cccc(O)c1)C1CCC(O)CC1 (stereo not given) | 6.05
12 | CCn1c(N)nc2cc(C(=O)NCc3ccccc3Cl)cnc21 | -1.08
13 | CCOCC1CN(S(C)(=O)=O)Cc2cnn(C)c21 (stereo not given) | 10.1
14 | c1ccc(OC[C@]23COC[C@H]2CN(c2ncccn2)C3)nc1 | 5.7
15 | CCCC(=O)NCc1cc(Br)c(OC)c(OC)c1 | 14.4
16 | CCc1csc(C2CCCN(C(=O)c3ccnc(N(C)C)c3)C2)n1 (stereo not given) | -9.58
17 | Cc1ccsc1-c1nnc(C2CCN(Cc3ccc(F)cc3)CC2)o1 | 4.24
18 | CC(NC(N)=O)C(=O)N(C)CCCc1cc(-c2ccccc2)no1 (stereo not given) | -4.86
19 | Cc1cccc(C(=O)NCCCN2CCN(c3ccccc3)CC2)c1 | -11.3
20 | CC1CCCCN1CCNC(=O)c1ccn(-c2ccc(F)cc2)n1 (stereo not given) | 3.77

Row | Structure (SMILES) | Percent Effect [%]
21 | Cc1noc(C)c1CN1CC2(CCN(C(=O)c3cscn3)CC2)CC1=O | 16.6
22 | O=C(NCc1ccccn1)NC1CCOc2ccccc21 (stereo not given) | 9.97
23 | COc1ccc(CN2C[C@@H](OCc3ccccn3)[C@H]3COC[C@H]32)cc1 | -1.37
24 | Cc1cnn(CC2CCCN2Cc2nc3ccccc3nc2C)c1 (stereo not given) | 1.31
25 | Cn1cc(C2CCCN2CCCc2nc(-c3cccs3)no2)cn1 (stereo not given) | -1.6
26 | O=C(Nc1cccc(OCc2ccc(F)cc2)c1)C1COCCO1 (stereo not given) | -3.67
27 | O=C(C1CCCc2[nH]ncc21)N1CCCCCC1 (stereo not given) | 2.71
28 | CN(C)S(=O)(=O)N1CCC(Oc2ccc(C#N)cn2)CC1 | 0.477
29 | O=C(c1cccc2cccnc12)N1CCCN(c2cccnn2)CC1 | 1.47
30 | CC(NC(=O)NCc1cccnc1N1CCCCC1)c1nccs1 (stereo not given) | 1.05
31 | CCS(=O)(=O)c1ccccc1N1CCC(NC(=O)NC2CCCC2)CC1 | 8.77
32 | Cc1nc(CN2CCN(CC(=O)Nc3c(C)cccc3C)CC2)no1 | -7.52
33 | Fc1ccc2c(c1)C(NCc1nnc3n1CCCCC3)CCCO2 (stereo not given) | 19.3
34 | Cc1cc(N2CCN(Cc3ccc(-c4cc[nH]n4)o3)CC2)cc(C)n1 | 33.9
35 | COc1cc(C)nc(N2CCN(C(=O)CCc3cscn3)CC2)n1 | 0.273
36 | O=C(NCC1CC1)[C@H]1CC[C@@H]2[C@@H](CCN2Cc2ccoc2)O1 | 26
37 | Cc1noc(C)c1C(=O)N(C)Cc1nc(-c2ccccn2)no1 | 19
38 | CNc1nc(CNC(=O)Nc2ccccc2-c2noc(C)n2)cs1 | -0.349
39 | Cc1nnc2n1CCN(C(=O)c1cc(Cl)c[nH]1)C2 | 10.9
40 | CCn1cc2c(n1)CN(CC1CC1)CC2COCC1CC1 (stereo not given) | -3.73

Tested on: Trypanosoma cruzi
Test: Trypanosoma cruzi phosphomannomutase and mannose-1-phosphate guanylyltransferase assay
Assay type: functional
Design: scale not given: direction of the effect not stated beside the values
Details: 10 µM

Row | Structure (SMILES) | Percent Effect [%]
41 | COc1ccccc1CN1CCC2(CC1)CC(Oc1ccccn1)CO2 (stereo not given) | 2.76
42 | CC(C)Nc1nc(N2CCOCC2)nc2c1CN(CC(=O)N(C)C)CC2 | -0.591
43 | c1ccc(CCN2CCN(c3ccc4nncn4n3)CC2)nc1 | -4.49
44 | COc1cccc(CCNC(=O)CN2CCN(C)CC2C)c1 (stereo not given) | -4.92
45 | CC(=O)N1CCC(Oc2ccc(C#N)cn2)CC1 | 2.94
46 | COc1cccc(CCC(=O)N2CCCCC2Cn2cccn2)c1 (stereo not given) | 1.47
47 | Cc1scc(C(=O)N2CCC3(CC(=O)NC3=O)C2)c1-c1ccccc1 (stereo not given) | 1.35
48 | CCc1csc(C2CCCN(C(=O)c3ccc(OC)nn3)C2)n1 (stereo not given) | 0.187
49 | CN(C)S(=O)(=O)c1ccc(CN2CCCC2c2ccccc2)o1 (stereo not given) | 9.06
50 | Clc1cc(CN2CCCC2Cn2cncn2)c2ncccc2c1 (stereo not given) | -2.88
51 | C=C(C)CN(Cc1cccc(O)c1)C1CCC(O)CC1 (stereo not given) | -2.64
52 | CCn1c(N)nc2cc(C(=O)NCc3ccccc3Cl)cnc21 | -0.196
53 | CCOCC1CN(S(C)(=O)=O)Cc2cnn(C)c21 (stereo not given) | 5.79
54 | c1ccc(OC[C@]23COC[C@H]2CN(c2ncccn2)C3)nc1 | 6.37
55 | CCCC(=O)NCc1cc(Br)c(OC)c(OC)c1 | 6.72
56 | CCc1csc(C2CCCN(C(=O)c3ccnc(N(C)C)c3)C2)n1 (stereo not given) | 4.58
57 | Cc1ccsc1-c1nnc(C2CCN(Cc3ccc(F)cc3)CC2)o1 | 7.31
58 | CC(NC(N)=O)C(=O)N(C)CCCc1cc(-c2ccccc2)no1 (stereo not given) | -10.1
59 | Cc1cccc(C(=O)NCCCN2CCN(c3ccccc3)CC2)c1 | -7
60 | CC1CCCCN1CCNC(=O)c1ccn(-c2ccc(F)cc2)n1 (stereo not given) | 6.51

Row | Structure (SMILES) | Percent Effect [%]
61 | Cc1noc(C)c1CN1CC2(CCN(C(=O)c3cscn3)CC2)CC1=O | 5.01
62 | O=C(NCc1ccccn1)NC1CCOc2ccccc21 (stereo not given) | 9.19
63 | COc1ccc(CN2C[C@@H](OCc3ccccn3)[C@H]3COC[C@H]32)cc1 | -3.62
64 | Cc1cnn(CC2CCCN2Cc2nc3ccccc3nc2C)c1 (stereo not given) | 4.41
65 | Cn1cc(C2CCCN2CCCc2nc(-c3cccs3)no2)cn1 (stereo not given) | -3.87
66 | O=C(Nc1cccc(OCc2ccc(F)cc2)c1)C1COCCO1 (stereo not given) | -1.27
67 | O=C(C1CCCc2[nH]ncc21)N1CCCCCC1 (stereo not given) | -2.64
68 | CN(C)S(=O)(=O)N1CCC(Oc2ccc(C#N)cn2)CC1 | 3.25
69 | O=C(c1cccc2cccnc12)N1CCCN(c2cccnn2)CC1 | 6.37
70 | CC(NC(=O)NCc1cccnc1N1CCCCC1)c1nccs1 (stereo not given) | 6.37
71 | CCS(=O)(=O)c1ccccc1N1CCC(NC(=O)NC2CCCC2)CC1 | 0.279
72 | Cc1nc(CN2CCN(CC(=O)Nc3c(C)cccc3C)CC2)no1 | 5.58
73 | Fc1ccc2c(c1)C(NCc1nnc3n1CCCCC3)CCCO2 (stereo not given) | 7.92
74 | Cc1cc(N2CCN(Cc3ccc(-c4cc[nH]n4)o3)CC2)cc(C)n1 | 10.2
75 | COc1cc(C)nc(N2CCN(C(=O)CCc3cscn3)CC2)n1 | -6.95
76 | O=C(NCC1CC1)[C@H]1CC[C@@H]2[C@@H](CCN2Cc2ccoc2)O1 | 4.99
77 | Cc1noc(C)c1C(=O)N(C)Cc1nc(-c2ccccn2)no1 | 2.43
78 | CNc1nc(CNC(=O)Nc2ccccc2-c2noc(C)n2)cs1 | -3.19
79 | Cc1nnc2n1CCN(C(=O)c1cc(Cl)c[nH]1)C2 | 0.376
80 | CCn1cc2c(n1)CN(CC1CC1)CC2COCC1CC1 (stereo not given) | -1.77
